# Only a selection was taken, and hits are over-represented in it overall.
# Algae TAG accum – increases triacylglycerol in Chlamydomonas reinhardtii; calls only at 10 µM (by protocol); Chlamydomonas reinhardtii TAG, Nile Red fluorescence, 72 h; AID 1159537; 44,000 tested, 0.84% active; call rule not given here;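 also: hits raise Nile Red signal meaning more stored TAG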
# Calls only; i = inactive; + = active, no number.
SMILES,Algae TAG accum
Cc1cccc(OCCCCN2CCOCC2)c1,+
COc1ccc(C(=O)NC(C)(C)C)cc1I,i
Cc1ccc(OCCCn2ccnc2)c([N+](=O)[O-])c1,i
C=CCc1cc(C)ccc1OCCN1CCN(C)CC1,i
Cc1cccc(N2CCN(C(=O)C3CCN(CC(C)C)CC3)CC2)c1C,i
CC(C)CNC(=O)C1CCN(CC(C)C)CC1,i
CC(=O)C1=C(O)C(=O)N(c2cccc(Br)c2)C1c1ccccc1 (stereo unspecified),i
Cc1cc(Br)ccc1OCCN1CCOCC1,i
Cc1ccc(CN2CCC(C(=O)NCc3ccccc3Cl)CC2)cc1,+
CN1CCC(N(C)Cc2cc(F)ccc2F)CC1,i
CN(CC(O)COc1ccc(F)cc1)C1CCCCC1 (stereo unspecified),+
O=C(Nc1ccc(Br)cc1)C(=O)NC1CCCCCC1,i
C=CCn1c(SCC(=O)c2cc(Cl)sc2Cl)nc2ccccc2c1=O,i
O=C(CCC1CCCCC1)NCc1ccco1,i
Cc1cccc(N2CCN(C(=O)C3CCN(CC4CCCCC4)CC3)CC2)c1C,+
COc1ccc([N+](=O)[O-])cc1NS(=O)(=O)c1ccc(NC(C)=O)cc1,i
O=S(=O)(c1ccc(Cl)cc1)n1cccn1,i
Cc1ccc(S(=O)(=O)N(C)CC(=O)Nc2cc(Cl)c(Cl)cc2Cl)cc1,i
Cc1cc(OCCCN2CCN(C)CC2)ccc1C(C)C,i
CN(CCO)C12CC3CC(CC(C3)C1)C2,i
Cc1cc([N+](=O)[O-])ccc1NCc1c(F)cccc1F,i
C/C=C(\C)CN1CCN(c2ccc(C)cc2)CC1,+
O=C(NCc1ccco1)c1cccc(C(=O)NCc2ccco2)n1,i
Cc1cccc(NC(=O)COc2c(C)cc(Cl)cc2Cl)n1,i
Cc1ccc(OCCCN2CCCC2)c(Br)c1,i
SMILES,Algae TAG accum
Cc1cc(C(C)(C)C)ccc1OCCN1CCN(C)CC1,+
O=[N+]([O-])c1ccc(CN2CCN(C3CCCC3)CC2)cc1,+
C=CCc1cccc(OC)c1OCCCN1CCN(C)CC1,i
O=C(COc1ccccc1)Nc1cc([N+](=O)[O-])ccc1O,i
Cc1cc(Cl)c(OCCCN2CCN(C)CC2)c(Br)c1,i
O=[N+]([O-])c1ccc(CN2CCN(C3CCCCC3)CC2)cc1,i
Cc1ccc(C(=O)Nc2ccc(I)cc2C)cc1C,i
O=[N+]([O-])c1ccc(S(=O)(=O)Nc2ncn[nH]2)cc1,i
CCCCC(=O)Nc1ccc(NC(=O)c2ccc(-c3cccc(Cl)c3)o2)cc1OC,i
O=C(Nc1ccc(N2CCN(C(=O)c3ccccc3)CC2)cc1)c1ccc(-c2ccccc2)cc1,i
Brc1cccc(OCCCCN2CCCC2)c1,i
C=CCc1cc(C)ccc1OCCOCCN1CCN(C)CC1,i
CCN(C(=O)COc1ccccc1)c1ccccc1,i
Cc1ccc(OCCCN2CCCC2)c([N+](=O)[O-])c1,i
COc1ccc(NC(=O)CSc2nc(CSc3ccc(C)cc3)cc(=O)[nH]2)cc1,i
Cc1ccc(OCCCN2CCOCC2)cc1C,i
CN1CCN(CC(O)COc2ccc(Cl)cc2Cl)CC1 (stereo unspecified),i
CN(CC(O)COCc1ccccc1)C1CCCCC1 (stereo unspecified),i
CC(=O)Nc1ccc(S(=O)(=O)Nc2cc([N+](=O)[O-])ccc2C)cc1,+
Cc1ccc(NC(=O)c2ccccc2[N+](=O)[O-])cc1F,i
CC(=O)Nc1cccc(NC(=O)C(C)Oc2ccccc2)c1 (stereo unspecified),i
Cc1cc(Br)ccc1OCCOCCN1CCOCC1,+
CCC1CCCCN1Cc1ccc([N+](=O)[O-])s1 (stereo unspecified),i
COc1cc2c(cc1OC)CN(Cc1ccc(N(C)C)cc1)CC2,i
CCCCN(CC)C(=O)c1ccccc1I,i
SMILES,Algae TAG accum
c1ccc(N2CCN(CC3CCCCC3)CC2)cc1,+
COc1ccc(OC)c(CN2CCN(Cc3ccc(OC)c(OC)c3)CC2)c1,i
COc1cc(NS(=O)(=O)c2ccc(Br)cc2)c(OC)cc1Cl,i
Nc1ccc(C23CC4CC(C2)CC(c2ccc(N)cc2)(C4)C3)cc1,i
CN1CCCN(Cc2cccc(Br)c2)CC1,i
CN(C)CCNCC12CC3CC(CC(C3)C1)C2,i
Cc1ccc(CNC(=O)C(=O)NCc2ccccc2Cl)cc1,i
Cc1ccc(OCCCCN2CCOCC2)c(C)c1,i
O=[N+]([O-])c1cccc(CN2CCCCCC2)c1,i
Cc1cc2ncn(C(=O)CN3C(=O)c4ccccc4C3=O)c2cc1C,i
Cc1nc2ccc(Cl)cn2c(=O)c1Cl,i
CCc1cccc(NC(=O)Cc2ccc(Cl)cc2)c1,i
Clc1ccc(OCCCN2CCOCC2)cc1,i
CN1CCN(Cc2ccc3c(c2)Cc2ccccc2-3)CC1,+
O=C(c1ccn(C(=O)Nc2ccccc2)n1)N1CCOCC1,i
Cc1cc(C(C)(C)C)ccc1OCCOCCN1CCN(C)CC1,+
COc1ccc(C)cc1NS(=O)(=O)c1ccc(NC(=O)CSCc2ccccc2)cc1,i
OCC1CCCN(Cc2ccc3c(c2)Cc2ccccc2-3)C1 (stereo unspecified),i
N#C/C(=C\c1ccc(Cl)cc1)c1nc(-c2ccccc2)cs1,i
O=C1NC(c2ccccc2F)C(=C(O)c2ccc(Br)cc2)C1=O (stereo unspecified),i
CCC(C)c1ccc(OCCN2CCCC2)cc1 (stereo unspecified),+
C=CCc1cccc(C)c1OCCCN1CCN(C)CC1,+
Cc1cc(Br)ccc1OCCN1CCN(C)CC1,i
COc1ccc(-n2nnnc2SCC(=O)Nc2nonc2C(N)=O)cc1,i
Nc1ccccc1NCCOc1ccccc1,i
SMILES,Algae TAG accum
O=[N+]([O-])c1cccc(CNC2CCCCCC2)c1,+
O=C(C1CCN(CC2CCCCC2)CC1)N1CCN(c2ccccc2F)CC1,+
CCN1CCC(N2CCN(c3ccccc3)CC2)CC1,i
CN1CCN(Cc2cccc(Oc3ccccc3)c2)CC1,+
CC1CCCCC1NCc1ccc([N+](=O)[O-])cc1 (stereo unspecified),i
CN1CCC(N(C)Cc2cccc([N+](=O)[O-])c2)CC1,i
O=C(C1CCCCC1)N1CCN(c2ccccc2F)CC1,i
CN1CCCN(Cc2cccc(Oc3ccccc3)c2)CC1,+
C=CCc1cc(Cl)ccc1OCCN1CCN(C)CC1,+
C=CCc1cc(C)ccc1OCCCCN1CCOCC1,i
Cc1ccc(C(C)CCN2CCN(C)CC2)o1 (stereo unspecified),i
Cc1cc(Cl)ccc1OCC(O)CN1CCN(C)CC1 (stereo unspecified),+
Cc1ccc(C)c(CN(CCO)Cc2ccccc2)c1,i
O=C(/C=C(/c1ccccc1)N1CCCCC1)c1ccc([N+](=O)[O-])cc1,i
Cc1ccccc1OCCCCN1CCOCC1,+
CN1CCN(CCOCCOc2ccccc2-c2ccccc2)CC1,i
CS(=O)(=O)N(CC(=O)Nc1ccccc1Cl)c1cccc(Cl)c1Cl,i
O=C(NC1CCCCCC1)c1cccc([N+](=O)[O-])c1,i
COc1ccc(OC)c(NC(=O)CSc2nnc(-c3ccc(Cl)cc3Cl)n2N)c1,i
COc1ccc(Br)cc1C(=O)Nc1ccc(Cc2ccncc2)cc1,i
Oc1ccc(O)c(SCCCCN2CCOCC2)c1,i
Cc1ccc(S(=O)(=O)Nc2cc(Cl)c(O)c(C)c2C)cc1,i
O=C(Cc1ccc(Cl)cc1)Nc1ccc(Br)cc1F,i

# Compound activity as filed in PubChem.
